Measurements published in paper PMC4336329 (PLoS ONE, 2015).
The campaign covered roughly 310,000 compounds. About 14,000 (4.5%) showed an effect of 50% or more. The effect is printed as a negative number. The list comes from a sample in which strong results are over-represented; it also holds similar structures and randomly drawn compounds.

Each molecule was assayed against human ether-à-go-go-related gene (hERG) potassium channel (human, UniProt Q12809) (assay: primary screen, population patch clamp on CHO cells stably expressing hERG; higher = less effect of the substance).
Chain of human ether-à-go-go-related gene (hERG) potassium channel (Q12809 whole entry, looked up): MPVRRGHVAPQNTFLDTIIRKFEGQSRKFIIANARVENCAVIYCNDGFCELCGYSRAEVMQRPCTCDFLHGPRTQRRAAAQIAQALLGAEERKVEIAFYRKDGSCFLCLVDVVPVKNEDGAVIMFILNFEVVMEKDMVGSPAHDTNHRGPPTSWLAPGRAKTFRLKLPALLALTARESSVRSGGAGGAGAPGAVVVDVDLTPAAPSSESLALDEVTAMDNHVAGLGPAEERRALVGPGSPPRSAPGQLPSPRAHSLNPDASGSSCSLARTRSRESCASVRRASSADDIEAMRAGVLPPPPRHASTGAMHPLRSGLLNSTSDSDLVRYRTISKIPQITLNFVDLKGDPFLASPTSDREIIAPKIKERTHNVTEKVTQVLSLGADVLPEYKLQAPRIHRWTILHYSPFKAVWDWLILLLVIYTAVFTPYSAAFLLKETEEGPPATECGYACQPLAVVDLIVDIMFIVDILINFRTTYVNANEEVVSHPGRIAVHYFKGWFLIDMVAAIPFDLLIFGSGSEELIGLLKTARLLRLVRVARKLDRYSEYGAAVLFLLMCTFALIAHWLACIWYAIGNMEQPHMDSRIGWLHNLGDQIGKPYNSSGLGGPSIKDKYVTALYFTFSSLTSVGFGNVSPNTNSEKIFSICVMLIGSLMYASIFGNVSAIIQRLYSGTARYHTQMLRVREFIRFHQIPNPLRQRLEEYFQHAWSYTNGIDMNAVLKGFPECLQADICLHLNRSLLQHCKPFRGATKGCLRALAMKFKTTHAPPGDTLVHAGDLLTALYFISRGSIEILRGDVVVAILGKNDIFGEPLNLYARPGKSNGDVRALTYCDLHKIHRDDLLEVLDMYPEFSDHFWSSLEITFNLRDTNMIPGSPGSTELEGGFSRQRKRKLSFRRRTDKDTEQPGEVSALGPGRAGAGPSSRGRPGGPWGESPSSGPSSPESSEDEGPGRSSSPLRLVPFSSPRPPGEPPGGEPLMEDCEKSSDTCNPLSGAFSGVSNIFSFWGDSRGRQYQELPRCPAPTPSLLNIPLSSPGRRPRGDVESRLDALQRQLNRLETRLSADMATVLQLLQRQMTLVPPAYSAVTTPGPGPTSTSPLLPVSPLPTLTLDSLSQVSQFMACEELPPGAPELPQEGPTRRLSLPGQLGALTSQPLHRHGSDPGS
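Also: peak tail current of the secondary pulse compared with the same well before compound.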

| SMILES | hERG current change (%, negative = inhibition) at 10uM [%] |
| --- | --- |
| Cc1ccc(-c2c(C(=O)N(C)Cc3ccccc3)oc(=O)c3ccccc23)cc1 | -52.5 |
| CC(C)(C)OC(=O)N1C[C@H](O)C[C@H]1C(=O)OCC(=O)c1ccc([N+](=O)[O-])cc1 | -63.4 |
| COc1ccc(CCC(=O)Nc2ccc(S(=O)(=O)N3CCCC3)cc2)cc1OC | -11.8 |
| O=C(C1CCCN(CCCc2ccccc2)C1)N1CCCCCC1.O=C(O)C(=O)O (centres unmarked) | -46.2 |
| CCCCN1C[C@H](Cc2ccccc2)[C@@H](CC(=O)Nc2ccccc2)C1=O | -25.4 |
| Cc1n[nH]c(=O)c2c(NC(=O)CSc3nc4ccccc4c(=O)n3C(C)C)oc(C)c12 | -27 |
| Cc1cccc(NS(=O)(=O)c2ccc3nc(-c4ccccc4)[nH]c3c2)c1C | 11.8 |
| O=C(c1ccc2c(c1)N(Cc1ccccc1)CCS2)N1CCOCC1 | -29.7 |
| COc1ccc(CC(=O)NCc2nnc(SCC(=O)Nc3ccc(OC)cc3)n2C)cc1 | 4.08 |
| CCOc1ccc2[nH]c(=O)c(CN(Cc3ccccc3)C(=O)N3CCCC3)cc2c1 | 9.28 |
| COc1ccccc1N1CCN(C(=O)COc2cc(C)cc(C)c2)CC1 | 10.8 |
| Cc1ccccc1N1CCN(C2CCCN(C(=O)CCC(=O)N(C)C)C2)CC1 (centres unmarked) | 9.34 |
| O=C(NCc1ccco1)/C(=C\c1cccc([N+](=O)[O-])c1)NC(=O)c1ccco1 | -64.7 |
| COc1cc(C(CC(=O)Nc2ccc(Cl)cn2)N2Cc3ccccc3C2=O)cc(OC)c1OC (centres unmarked) | -68.1 |
| O=C(Nc1ncc2c(n1)CC(c1ccccc1)CC2=O)c1ccco1 (centres unmarked) | -21.9 |
| Cl.O=C(OCC1CCCN2CCCCC12)c1ccc2c(c1)OCO2 (centres unmarked) | -22.8 |
| COc1ccccc1C(=O)N/C(=C\c1cn(S(=O)(=O)N(C)C)c2ccccc12)C(=O)NCCCN1CCOCC1 | -7.58 |
| O=C(c1ccco1)N1CCN(c2ccc(N3CCCCC3)nn2)CC1 | -44.8 |
| COc1ccc(CN2CCN(Cc3cccc(Oc4ccccc4)c3)CC2)c(OC)c1OC.O=C(O)C(=O)O | -58 |
| COc1cc(OC)c(OC)cc1CNCCNC(=O)c1nonc1N.Cl | -0.502 |
| CCOC(=O)N1CCN(C(=O)CN(c2cc(Cl)ccc2OC)S(=O)(=O)c2ccccc2)CC1 | -19.4 |
| O=S(=O)(c1ccccc1)c1nc(-c2ccccc2)oc1N1CCCC1 | 8.44 |

| SMILES | hERG current change (%, negative = inhibition) at 10uM [%] |
| --- | --- |
| COC(=O)N/N=C(\C)c1ccc(Br)cc1 | 11.6 |
| CC(C)N1CCN(Cc2cc(F)ccc2-n2cccn2)CC1CCO (centres unmarked) | 11.2 |
| Cn1c(=O)oc2cc(S(=O)(=O)CCC(=O)N3CCN(c4ccccc4F)CC3)ccc21 | 1.03 |
| CCOC(=O)CN1C(=O)/C(=C2\SC(=S)N(NC(=O)c3cccnc3)C2=O)c2ccccc21 | 11.5 |
| COc1ccc(/C=N/NC(=O)c2cccc(Br)c2)cc1CN1CCOCC1 | -82.4 |
| Cc1cccc2cc(CN(Cc3cccnc3)C(=O)c3ccccc3F)c(Cl)nc12 | -49.6 |
| C/C(=N\NC(=O)CCC(=O)Nc1ccc(C)c(C)c1)C1CC1 | 10.7 |
| COc1ccc(N2CCN(C(=O)c3ccc(Cl)c(S(=O)(=O)N4CCCC4)c3)CC2)cc1 | -31.6 |
| COc1ccc(C)cc1NC(=O)CCNS(=O)(=O)c1cccc(C(F)(F)F)c1 | -27.6 |
| COc1ccc(/C=N\NC(=O)c2ccccc2)cc1COc1ccc(F)cc1 | -0.876 |
| COc1cc(/C=N/NC(=O)Cc2ccccc2)cc([N+](=O)[O-])c1O | 10 |
| COc1ccc(S(=O)(=O)N(C)c2ccc(C(=O)NC3CC3)cc2)cc1 | -12.6 |
| Cn1nccc1C(=O)N1CCc2c([nH]c3ccccc23)C1c1ccc(F)cc1 (centres unmarked) | -19.4 |
| O=C(Nc1ccc(F)cc1)N(CCCN1CCOCC1)Cc1cc2cc3c(cc2[nH]c1=O)OCCO3 | -25.1 |
| CCN(C(=O)c1ccc(S(=O)(=O)N2CCC(C)CC2)cc1)C1CCS(=O)(=O)C1 (centres unmarked) | 7.87 |
| CC(C)CSc1oc(-c2ccco2)nc1S(=O)(=O)c1ccccc1 | -19.7 |
| CC(=O)c1cccc(NC(=O)COc2ccc(S(=O)(=O)N3CCOCC3)cc2)c1 | -10.1 |
| O=C(Nc1cccc(Br)c1)c1ccc(CN2CCc3ccccc3C2)cc1 | -1.55 |
| CCOC(=O)c1c(C)[nH]c(C(=O)N2CCCC(C(=O)c3cccc(OC)c3)C2)c1C (centres unmarked) | -8.55 |
| CCOC(=O)c1c(C)[nH]c(C)c1S(=O)(=O)NCC1CCN(Cc2ccc(C)cc2)CC1 | -60.2 |
| CC(NC(=O)c1ccco1)C1CCCO1 (centres unmarked) | -12.7 |
| COc1ccc(NS(=O)(=O)c2ccc(N3CCOCC3)c(NC(=O)c3ccc(OC)cc3)c2)cc1 | -1.38 |

| SMILES | hERG current change (%, negative = inhibition) at 10uM [%] |
| --- | --- |
| O=C(NC1CCCCC1)C(c1ccc(F)cc1)N(CCN1CCOCC1)C(=O)c1ccc(-c2ccccc2)[nH]1 (centres unmarked) | 24.4 |
| O=C1N=C(N2CCCC2C(=O)O)S/C1=C\c1ccco1 (centres unmarked) | 35 |
| Cc1cccc(N2CC(C(=O)OCc3ccc([N+](=O)[O-])cc3)CC2=O)c1 (centres unmarked) | -64 |
| Cc1ccc(C(O)(CNCc2ccccc2)c2ccccc2)cc1 (centres unmarked) | -33.9 |
| CCC(C)NC(=O)Nc1ccccc1F (centres unmarked) | -24.5 |
| CCCOP(=O)(c1ccc(N(C)C)cc1)C(O)c1ccc(Cl)cc1Cl (centres unmarked) | -54.9 |
| COc1ccc(C(CC(=O)N2CCCCC2)c2c(OC)cc(OC)c3c(-c4ccccc4)cc(=O)oc23)cc1 (centres unmarked) | 0.849 |
| CN(C)S(=O)(=O)c1ccc(NC(=O)N2CCN(c3cccc(C(F)(F)F)c3)CC2)cc1 | 7.83 |
| Cc1ccc(S(=O)(=O)N(CC(=O)NCC2CCCO2)Cc2cccc(C)c2)cc1 (centres unmarked) | -60.5 |
| C/C=C(\C)CN1CCC(n2nccc2NC(=O)CCCc2ccccc2)CC1 | -62.9 |
| CC(C)C[C@@H](COc1ccccc1)N1CCN(CCc2ccccc2)CCC1=O | -77.5 |
| COc1ccccc1NC(=O)Nc1nc(CC(=O)NCc2ccc(F)cc2)cs1 | -11.4 |
| O=C(CNC(=O)c1ccc(Br)o1)NCc1ccccc1Cl | 1.15 |
| O=C(Nc1ncccn1)C1=C(O)c2ccccc2S(=O)(=O)N1Cc1ccccc1 | 22.8 |
| Cc1ccccc1Nc1nc(N)nc(CN2CCN(Cc3ccc4c(c3)OCO4)CC2)n1 | -68 |
| O=C(COc1ccc(Cl)cc1)Nc1cccc(-c2ccc(N3CCOCC3)nn2)c1 | 0.684 |
| Cc1nn(C(C)c2n[nH]c(=S)n2-c2ccc(F)cc2)c(C)c1[N+](=O)[O-] (centres unmarked) | 13.3 |
| Cc1ccc2nc(/C(C#N)=C/c3ccc(O)c(O)c3)[nH]c2c1 | 7.82 |
| O=C(COC(=O)c1ccc2ncsc2c1)NCc1ccc(Cl)cc1 | -4.62 |
| CCOC(=O)C1(Cc2cccc(F)c2)CCN(CCCn2cccn2)CC1 | -74.6 |
| COC(=O)c1oc2ccc(Br)cc2c1NC(=O)CCN1CCOCC1 | -17.7 |
| CC(C)(C)Nc1c2ccccc2nc2ccccc12 | -68.2 |

| SMILES | hERG current change (%, negative = inhibition) at 10uM [%] |
| --- | --- |
| Cc1ncc([N+](=O)[O-])n1CC(=O)Nc1ccc(F)cc1F | 13.3 |
| COc1ccc(S(=O)(=O)N(C)c2ccc(C(=O)NCc3ccco3)cc2)cc1OC | -9.43 |
| COc1ccccc1CN1C[C@@H]2C[C@@H](c3ccc(C)cc3)N3CCC[C@@]23C1=O | -43.6 |
| Cc1cccc(C(=O)NCCNC(=O)c2cccnc2)c1 | 18.6 |
| Cc1nn(C(C)C)c(C)c1CN1CCN(Cc2ccsc2)C(CCO)C1 (centres unmarked) | 0.518 |
| CCOC(=O)CSCC(=O)N1CCC(Cc2ccccc2)CC1 | 3.24 |
| Cc1c(N/C(=N/S(=O)(=O)c2ccc(F)cc2)c2ccccc2)c(=O)n(-c2ccccc2)n1C | 0.39 |
| COc1ccc(C(CNC(=O)c2cccc(NS(=O)(=O)c3ccc(C)c(F)c3)c2)N(C)C)cc1 (centres unmarked) | -62.6 |
| CCOC(=O)c1c(CN2CCN(CCO)CC2)n(-c2ccccc2)c2cc(Br)c(O)cc12 | -68.2 |
| Cc1c(C(=O)Nc2nnc(C3CC3)s2)oc2c(Cl)cccc12 | 8.02 |
| COc1ccc(CCNC(=O)c2nonc2N)cc1 | -15.8 |
| COc1ccc(/C=N\NC(=O)c2ccccc2F)cc1COc1ccc(F)cc1 | 27.1 |
| COc1ccc(CCNC(=O)COC(=O)/C=C/c2ccc(OC)c(OC)c2)cc1 | -16 |
| CCOC(=O)Cc1csc(NC(=S)NC(=O)c2ccc([N+](=O)[O-])cc2)n1 | 13.8 |
| COc1ccc(C2CC(=O)C(C=NCCN3CCN(C(=S)Nc4ccccc4)CC3)=C(O)C2)cc1 (centres unmarked) | -32.8 |
| COc1cc(OC)c2c(-c3ccccc3)cc(=O)oc2c1C(CCN1CCCCC1)c1ccc2c(c1)OCO2 (centres unmarked) | -53.2 |
| COc1cccc(OC(=O)N2CCOCC2)c1 | 8.3 |
| COc1ccc(N=C2SCC(c3ccc(C)cc3)=NN2CCO)cc1 | -9.63 |
| C/C(Cl)=C/Cn1c(SC(C)C)nc2c1c(=O)[nH]c(=O)n2C | -6.63 |
| COc1ccc(CCN(C)C(=O)CNC(=O)Cc2cccc3ccccc23)cc1OC | -1.9 |
